“And” between values parts separate entries of the source, which are not always exact repeats. Equal values may be shown once. Inconclusive results are not listed. The source holds several records for some structures; these can differ, active in one and inactive in another. The source made the active and inactive calls. How the source made its calls, unless noted: active means hit-call score of the fitted dose curve at least 0.9, where 1 is the maximum; inactive means score below 0.9.
How the values were obtained:
[1] = read-out: Collagen I, COL1A1 (gene 1277); test: BSK_MyoF_CollagenI: BioMAP Diversity Plus: MyoF Assay for Collagen I Biomarker Activity (AID 2284238); conditions: primary human lung fibroblasts
In short: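 Primary human lung fibroblasts (MyoF system) treated 24 h; Collagen I quantified by ELISA and fitted in positive direction against DMSO. Parallel SRB total-protein staining assessed overt cytotoxicity.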

[2] = read-out: Collagen III, COL3A1 (gene 1281); test: BSK_MyoF_CollagenIII: BioMAP Diversity Plus: MyoF Assay for Collagen III Biomarker Activity (AID 2284239); conditions: primary human lung fibroblasts
In short: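 Primary human lung fibroblasts (BioMAP MyoF system) exposed 24 h. Collagen III measured by ELISA; positive-direction fit relative to DMSO.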

[3] = CCTE_Mundy_HCI_hNP1_Casp3_7: CCTE's Caspase-Glo 3/7 Assay in human neuroprogenitor cells for Apoptosis, Mundy Lab (AID 2284240)
In short: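 Neuroepithelial-lineage stem cells from WA09 embryonic cells were treated with chemicals after 40–44 h of culture. Twenty-four hours later, caspase-3/7 activation was detected luminescently after a 30 min room-temperature reagent step, with DMSO as baseline.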

[4] = CCTE_Mundy_HCI_hNP1_CellTiter: CCTE's Cell Titer-Glo 2 Assay in human neuroprogenitor cells for Viability, Mundy Lab (AID 2284241; active means hit-call score of the fitted dose curve at least 0.9, where 1 is the maximum)
In short: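 Measures ATP content in human neural progenitors derived from WA09 embryonic cells. Read-out at 26.5 hours after dosing, with DMSO serving as the negative control and baseline.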

[5] = read-out: Interleukin 17F (IL17F), IL17F (gene 112744); test: BSK_BT_xIL17F: BioMAP Diversity Plus: BT Assay for Interleukin 17F (IL17F) Biomarker Activity (AID 2284243); conditions: primary human B cells with PBMC
In short: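 Human PBMC co-cultured with B cells, compound exposure 24 h; secreted IL-17F quantified by Luminex xMAP, referenced to DMSO control. PBMC viability measured in parallel by Alamar Blue reduction.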

[6] = read-out: Actin alpha 1 (ACTA1), ACTA1 (gene 58); test: BSK_MyoF_ACTA1: BioMAP Diversity Plus: MyoF Assay for Actin alpha 1 (ACTA1) Biomarker Activity (AID 2284244); conditions: primary human lung fibroblasts
In short: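 Measured by ELISA: alpha-smooth muscle actin in human primary lung fibroblasts 24 h after dosing, with DMSO as baseline and upward signal change as the fitted direction.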

[7] = read-out: Interleukin 2 (IL2), IL2 (gene 3558); test: BSK_BT_xIL2: BioMAP Diversity Plus: BT Assay for Interleukin 2 (IL2) Biomarker Activity (AID 2284245); conditions: primary human B cells with PBMC
In short: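 Secreted interleukin-2 from human B cell/PBMC co-cultures, measured 24 h post-dosing by Luminex multiplex immunoassay. Upward-direction curve fitting against DMSO baseline.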

[8] = read-out: Collagen IV, COL4A1 (gene 1282); test: BSK_MyoF_CollagenIV: BioMAP Diversity Plus: MyoF Assay for Collagen IV Biomarker Activity (AID 2284247); conditions: primary human lung fibroblasts
In short: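 Activity is scored as a signal increase over DMSO in an ELISA for Collagen IV, measured on human lung fibroblasts at 24 h after chemical treatment. Cytotoxicity is checked in parallel cultures by sulforhodamine B total-protein staining.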

[9] = read-out: Monokine induced gamma interferon (MIG), CXCL9 (gene 4283); test: BSK_KF3CT_MIG: BioMAP Diversity Plus: KF3CT Assay for Monokine induced gamma interferon (MIG) Biomarker Activity (AID 2284248); conditions: primary human keratinocytes with fibroblasts
In short: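 Human keratinocyte–foreskin fibroblast co-culture; MIG measured by ELISA 24 h after chemical dosing, fitted upward versus DMSO. Cytotoxicity was assessed in parallel cultures by SRB total-protein staining read at 560 nm.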

[10] = read-out: Vascular cell adhesion molecule 1 (VCAM1), VCAM1 (gene 7412); test: BSK_BF4T_VCAM1: BioMAP Diversity Plus: BF4T Assay for Vascular cell adhesion molecule 1 (VCAM1) Biomarker Activity (AID 2284249); conditions: primary human bronchial epithelial cells with fibroblasts
In short: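 Human bronchial epithelial cell and dermal fibroblast co-culture exposed 24 h. VCAM-1 measured by ELISA; parallel SRB total-protein staining for cytotoxicity. Fitted in positive direction relative to DMSO.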

[11] = read-out: Collagen I, COL1A1 (gene 1277); test: BSK_hDFCGF_CollagenI: BioMAP Diversity Plus: hDFCGF Assay for Collagen I Biomarker Activity (AID 2284250); conditions: primary human foreskin fibroblasts
In short: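 Cells were primary human foreskin fibroblasts treated for 24 h. Collagen I levels were then determined by ELISA and compared against DMSO controls.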

[12] = read-out: Interferon-inducible T-cell alpha chemoattractant (ITAC), CXCL11 (gene 6373); test: BSK_hDFCGF_ITAC: BioMAP Diversity Plus: hDFCGF Assay for Interferon-inducible T-cell alpha chemoattractant (ITAC) Biomarker Activity (AID 2284251); conditions: primary human foreskin fibroblasts
In short: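 ELISA readout of I-TAC after 24 h chemical exposure; human dermal foreskin fibroblast primary cells. Positive-direction fitting vs DMSO baseline. Parallel SRB total-protein staining (0.1% SRB after 10% TCA fixation, 560 nm) flags cytotoxicity.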

[13] = read-out: Plasminogen activator inhibitor-1 (PAI1), SERPINE1 (gene 5054); test: BSK_KF3CT_PAI1: BioMAP Diversity Plus: KF3CT Assay for Plasminogen activator inhibitor-1 (PAI1) Biomarker Activity (AID 2284252); conditions: primary human keratinocytes with fibroblasts
In short: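 Signal is PAI-1 detected by ELISA in a human skin-derived keratinocyte/fibroblast co-culture, 24 h after dosing; DMSO served as negative control and baseline.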

[14] = read-out: Monocyte Chemoattractant Protein-1 (MCP1), CCL2 (gene 6347); test: BSK_IMphg_MCP1: BioMAP Diversity Plus: IMphg Assay for Monocyte Chemoattractant Protein-1 (MCP1) Biomarker Activity (AID 2284253); conditions: primary human endothelial cells with macrophages
In short: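 Human venular endothelial cells co-cultured with macrophages; MCP-1 measured by ELISA 24 hours post-dose and fitted against DMSO. Cytotoxicity monitored by SRB total-protein staining in parallel cultures.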

[15] = read-out: Interleukin-8 (IL8), CXCL8 (gene 3576); test: BSK_KF3CT_IL8: BioMAP Diversity Plus: KF3CT Assay for Interleukin-8 (IL8) Biomarker Activity (AID 2284254); conditions: primary human keratinocytes with fibroblasts
In short: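 Human keratinocyte/foreskin fibroblast co-culture dosed 24 h; IL-8 measured by ELISA relative to DMSO. Parallel cultures stained with SRB for total protein to flag cytotoxicity.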

[16] = read-out: Plasminogen activator inhibitor-1 (PAI1), SERPINE1 (gene 5054); test: BSK_MyoF_PAI1: BioMAP Diversity Plus: MyoF Assay for Plasminogen activator inhibitor-1 (PAI1) Biomarker Activity (AID 2284256); conditions: primary human lung fibroblasts
In short: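 Primary human lung fibroblasts treated with chemical for 24 h; PAI-1 levels quantified by ELISA relative to DMSO. Cytotoxicity was assessed in parallel cultures by SRB total-protein staining (0.1% SRB after 10% TCA fixation, 560 nm).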

CD69, CD69 (gene 969) = test: BSK_IMphg_CD69: BioMAP Diversity Plus: IMphg Assay for CD69 Biomarker Activity (AID 2284257); conditions: primary human endothelial cells with macrophages
In short: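 Human venular endothelial cells co-cultured with macrophages; CD69 quantified by ELISA 24 h after compound addition. Activity fitted in the positive direction relative to DMSO baseline; cytotoxicity tracked in parallel cultures via SRB total-protein staining.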

[17] = read-out: Basic fibroblast growth factor (bFGF), FGF2 (gene 2247); test: BSK_MyoF_bFGF: BioMAP Diversity Plus: MyoF Assay for Basic fibroblast growth factor (bFGF) Biomarker Activity (AID 2284246); conditions: primary human lung fibroblasts
In short: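 In this multiplexed cell system, lung fibroblasts (human primary) receive test chemical for 24 h before ELISA detection of bFGF; DMSO defines baseline and the analysis direction is positive.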

[18] = read-out: Macrophage Inflammatory Protein-1 Alpha (MIP1a), CCL3 (gene 6348); test: BSK_IMphg_MIP1a: BioMAP Diversity Plus: IMphg Assay for Macrophage Inflammatory Protein-1 Alpha (MIP1a) Biomarker Activity (AID 2284255); conditions: primary human endothelial cells with macrophages
In short: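 Co-culture of human venular endothelial cells and macrophages exposed to compounds for 24 h; MIP-1a measured by ELISA relative to DMSO. Cytotoxicity assessed in parallel cultures by sulforhodamine B total-protein staining at 560 nm.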

[19] = read-out: Eotaxin 3, CCL26 (gene 10344); test: BSK_BF4T_Eotaxin3: BioMAP Diversity Plus: BF4T Assay for Eotaxin 3 Biomarker Activity (AID 2284258); conditions: primary human bronchial epithelial cells with fibroblasts
In short: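 Co-culture of human bronchial epithelial cells and dermal fibroblasts, exposed to chemicals for 24 h versus DMSO. Eotaxin-3 quantified by ELISA; cytotoxicity checked in parallel cultures by sulforhodamine B total-protein staining.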

Measured: AC50

C=CC(=O)OCC(F)(F)C(F)(F)C(F)(F)COC(=O)C=C
active: [1] 9.95 µM and 11.1 µM | [2] 13.9 µM and 14.7 µM | [5] 2.89 µM and 3.25 µM | [6] 8.23 µM and 4.42 µM | [7] 9.03 µM and 9.56 µM | [9] 23.2 µM and 22.2 µM | [10] 7.91 µM and 8.05 µM | [12] 733 nM and 1.58 µM | [13] 22.7 µM and 21.2 µM | [14] 37.9 µM and 36.8 µM | [15] 14.7 µM and 14.9 µM | [16] 14.2 µM and 14.7 µM | CD69, CD69 (gene 969) 54.8 µM and 44 µM
inactive: [3] | [4] | [8] | [11]

NCC(F)(F)C(F)(F)C(F)(F)C(F)(F)C(F)(F)C(F)(F)F
inactive: [1] | [2] | [5] | [6] | [7] | [17] | [8] | [9] | [11] | [12] | [13] | [14] | [15] | [18] | [16] | CD69, CD69 (gene 969) | [19]

COC(F)(C(F)F)C(F)(F)F (configuration not stated)
inactive: [1] | [2] | [5] | [6] | [7] | [8] | [9] | [11] | [12] | [13] | [14] | [15] | [16] | CD69, CD69 (gene 969)
active: [6] 556 nM

O=C(O)C(F)(F)C(F)(F)C(F)(F)C(=O)O
inactive: [1] | [2] | [5] | [6] | [7] | [17] | [8] | [9] | [10] | [11] | [12] | [13] | [14] | [15] | [16] | CD69, CD69 (gene 969)

OCC(F)(F)C(F)(F)C(F)(F)C(F)(F)C(F)(F)C(F)(F)CO
inactive: [1] | [2] | [5] | [6] | [7] | [17] | [8] | [9] | [11] | [12] | [13] | [14] | [15] | [16] | CD69, CD69 (gene 969)

OCCCC(F)(F)C(F)(F)C(F)(F)C(F)(F)C(F)(F)C(F)(F)C(F)(F)C(F)(F)F
inactive: [3] | [4] | [8] | [11]
active: [1] 13 µM and 10.9 µM | [2] 13.5 µM and 12.2 µM | [5] 22.4 µM and 19.1 µM | [6] 10.3 µM and 10.6 µM | [7] 43.4 µM and 46.9 µM | [8] 7.39 µM | [9] 14.8 µM and 15.3 µM | [12] 7.67 µM and 5.74 µM | [13] 12.7 µM and 9.08 µM | [14] 18.5 µM and 21.1 µM | [15] 17.1 µM and 13.7 µM | [16] 16.5 µM and 11.1 µM | CD69, CD69 (gene 969) 40.1 µM and 48.6 µM
